# PubChem BioAssay (Tox21)
# Results filed as inconclusive are left out. Entries that show only a call come without a potency. A number with no mark means an inactive call. Calls of active or inactive are those of the source. Calls follow the shape of the dose curve; as a rule, active = well fitted curve in the direction sought with a large enough effect in the repeat runs; inconclusive = weak or mixed curves; inactive = no such curve, though single readings can be large; an effect the other way counts as inactive or inconclusive.
# Assays:
# [1] = qHTS RealTime-Glo MT Cell Viability Assay in HepG2 cells - 40 hour (AID 1224870); also: nearly all actives have a fitted effect of over 50% in size
# Method in brief: (§1)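 HepG2 cells mixed with RealTime-Glo MT reagents (NanoLuc plus cell-permeant prosubstrate) were seeded at 600 cells/well, incubated 5 h at 37 C/5% CO2, then pinned with compounds in DMSO; nonlytic luminescence tracked viability during 40 h treatment.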
# [2] = A CellTox Green Cytotoxicity Assay to monitor cytotoxicity in HEK293 cells - 40 hour (AID 1224871); also: nearly all actives have a fitted effect of over 45% in size
# Method in brief: (§2)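 Cytotoxicity was tracked continuously in HEK293 cells by a DNA-binding dye excluded from viable cells. Compounds were transferred in DMSO 5 h after seeding; fluorescence was recorded at intervals up to 40 h.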
# [3] = qHTS RealTime-Glo MT Cell Viability Assay in HEK293 cells - 16 hour (AID 1224872); also: nearly all actives have a fitted effect of over 50% in size; also: potency is read from the fitted curve at half-maximal effect; as to activity change, negative = cytotoxicity: top concentration of the series differs between compounds
# Method in brief: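 Nonlytic real-time viability readout: viable cells convert prosubstrate to NanoLuc substrate, giving luminescence proportional to live cell number. HEK293, 600 cells/well, compound added after 5 h, continuous culture at 37 C.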
# [4] = qHTS RealTime-Glo MT Cell Viability Assay in HepG2 cells - 8 hour (AID 1224873); also: nearly all actives have a fitted effect of over 55% in size
# Method in brief: as §1
# [5] = qHTS RealTime-Glo MT Cell Viability Assay in HEK293 cells - 40 hour (AID 1224874); conditions: RealTime-Glo luminescence; max response: hits give low values; also: nearly all actives have a fitted effect of over 50% in size; also: potency is read from the fitted curve at half-maximal effect
# Method in brief: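 Nonlytic bioluminescent viability monitoring. HEK293 at 600 cells/well with reagent; 5 h settle; compound transfer by pintool; plates held at 37 C and read at set time points.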
# [6] = A CellTox Green Cytotoxicity Assay to monitor cytotoxicity in HEK293 cells - 24 hour (AID 1224875); also: series mostly up to about 77 µM; nearly all actives have a fitted effect of over 45% in size
# Method in brief: as §2
# [7] = A CellTox Green Cytotoxicity Assay to monitor cytotoxicity in HepG2 cells - 16 hour (AID 1224876); also: nearly all actives have a fitted effect of over 45% in size
# Method in brief: (§3)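 Real-time, homogeneous cytotoxicity readout: dead-cell DNA staining by CellTox Green in HepG2 monolayers, fluorescence measured at timed intervals up to 40 h of continuous compound exposure.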
# [8] = qHTS RealTime-Glo MT Cell Viability Assay in HepG2 cells - 32 hour (AID 1224877); also: nearly all actives have a fitted effect of over 55% in size
# Method in brief: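 Luminescence read-out: viable HepG2 cells reduce a prosubstrate to a NanoLuc substrate, giving a signal proportional to live cell number. Reads taken at 0, 8, 16, 24, 32 and 40 h of compound exposure at 37 C.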
# [9] = A CellTox Green Cytotoxicity Assay to monitor cytotoxicity in HepG2 cells - 24 hour (AID 1224878); also: nearly all actives have a fitted effect of over 45% in size
# Method in brief: as §3
# [10] = A CellTox Green Cytotoxicity Assay to monitor cytotoxicity in HepG2 cells - 40 hour (AID 1224879); also: nearly all actives have a fitted effect of over 40% in size
# Method in brief: as §3
Compound,Potency [1],Potency [2],Potency [3],Potency [4],max response [5],Potency [6],Potency [7],Potency [8],Potency [9],Potency [10],"activity change, negative = cytotoxic [1]","activity change, negative = cytotoxicity [3]","viability change, negative = cytotoxic [4]",activity change [6],cytotoxicity increase [7],"activity change, negative = cytotoxic [8]",cytotoxicity [9],cytotoxicity increase [10],Potency [5]
COC(C)(C)CCCC(C)CC=O (centres undefined),inactive,inactive,inactive,inactive,3.83%,inactive,inactive,inactive,inactive,inactive,,,,,,,,,
C=CCS(=O)(=O)O,inactive,inactive,inactive,inactive,0.443%,inactive,inactive,inactive,inactive,inactive,,,,,,,,,
OC1CCCCC1c1ccccc1 (centres undefined),inactive,inactive,inactive,inactive,3.62%,inactive,inactive,inactive,inactive,inactive,,,,,,,,,
NS(=O)(=O)c1ccccc1Cl,inactive,inactive,inactive,inactive,-11.8%,inactive,inactive,inactive,inactive,inactive,,,,,,,,,
CCN(Cc1ccncc1)C(=O)C(CO)c1ccccc1 (centres undefined),inactive,inactive,inactive,inactive,5.99%,inactive,inactive,inactive,inactive,inactive,,,,,,,,,
COc1nc(N)nc2c1ncn2[C@@H]1O[C@H](CO)[C@@H](O)[C@@H]1O,inactive,inactive,inactive,inactive,14.1%,inactive,inactive,inactive,inactive,inactive,,,,,,,,,
Nc1ccc(S(=O)(=O)Nc2ccnn2-c2ccccc2)cc1,,inactive,,,3.19%,,,,,,0.768% [at 15.8 µM],9.13% [at 15.8 µM],-7.88% [at 15.8 µM],"1.21% [at 15.8 µM, hits give high values]",2.84% [at 15.8 µM],1.3% [at 15.8 µM],-1.77% [at 15.8 µM],1.49% [at 15.8 µM],
CN1C(=O)N(C)C(O)C1O (centres undefined),inactive,inactive,inactive,inactive,1.97%,inactive,inactive,inactive,inactive,inactive,,,,,,,,,
NS(=O)(=O)c1cc(C(=O)NN2C[C@H]3[C@H]4CCC(C4)[C@H]3C2)ccc1Cl,inactive,inactive,inactive,inactive,-21.1%,inactive,inactive,inactive,inactive,inactive,,,,,,,,,
COc1cc(C(=O)N2CCCCCCC2)cc(OC)c1OC,inactive,inactive,inactive,inactive,9.63%,inactive,inactive,inactive,inactive,inactive,,,,,,,,,
COc1ccc(CCN(C)CCCC(C#N)(c2cc(OC)c(OC)c(OC)c2)C(C)C)cc1OC (centres undefined),inactive,inactive,10.7 µM (active),inactive,,inactive,inactive,inactive,inactive,,,,,,,,,,23.9 µM (active)
